# Experimental data reported in ChEMBL document CHEMBL3988442, “University of Dundee, Small-Polar-MMV Screening Library” (2021).
# Target: T1, Arginase-2, mitochondrial (Homo sapiens) (UniProt P78540)
# T1 sequence (whole entry): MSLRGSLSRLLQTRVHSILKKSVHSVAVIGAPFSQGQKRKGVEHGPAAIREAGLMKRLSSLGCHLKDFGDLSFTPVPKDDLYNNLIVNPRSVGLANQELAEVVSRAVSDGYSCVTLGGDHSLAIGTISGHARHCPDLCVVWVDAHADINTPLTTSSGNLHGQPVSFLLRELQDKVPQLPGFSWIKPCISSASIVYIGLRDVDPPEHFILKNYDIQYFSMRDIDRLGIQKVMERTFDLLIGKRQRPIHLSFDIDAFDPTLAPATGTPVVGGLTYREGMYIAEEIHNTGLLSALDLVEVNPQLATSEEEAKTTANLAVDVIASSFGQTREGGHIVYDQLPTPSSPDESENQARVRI
# Experiment: in vitro enzyme assay to detect the production of urea directly proportional to the activity of Arginase II
# Assay type: functional
# Design: scale not given: in the data most compounds retested in dose-response had high values
# Conditions: 33.3 µM
row,Structure (SMILES),Percent Effect
1,O=C(c1cnccn1)N1CCOCC2(CCN(C3CCOCC3)C2)C1 (stereo not given),-0.528%
2,CC(C)OCc1ncn2c1CN(Cc1cccs1)CCC2,-2.23%
3,O=C(CCN1CCC(C(=O)c2cc(F)ccc2F)CC1)NC1CC1,-1.18%
4,CCCC(NC(=O)c1cc(C)ccc1C)c1nnn[nH]1 (stereo not given),20.8%
5,Cc1ncc(CNC(=O)CCOc2ccccc2)c(C2CCCN2C)n1 (stereo not given),3.02%
6,CCCc1noc(CCC(=O)N2CCCC2c2noc(C3CC3)n2)n1 (stereo not given),1.52%
7,CCn1ccnc1CN1CCN(CCOc2ccccc2OC)CC1,4.21%
8,COc1ccc(CN2CCn3cc(CN4CCCCC4)nc3C2)cc1,-4.52%
9,N#CC1(C(=O)N2CCN(Cc3ccon3)CC2)CCC1,9.89%
10,CN1CCOC(CNCc2coc(-c3ccccc3)n2)C1 (stereo not given),7.22%
11,O=C(C1=CC2(CCNCC2)c2ccccc21)N1CCCC1,-56.1%
12,COc1ccc(CCN2CCCC2Cn2nc(C)nc2C)cc1 (stereo not given),6.46%
13,Cc1ccc(NC(=O)NCCCc2n[nH]c(N)c2C#N)cc1,1.9%
14,Cc1cc(C)cc(NC(=O)CN2CCCC(n3cncn3)C2)c1 (stereo not given),-1.66%
15,CC(CNc1cncc(-n2cccn2)n1)N(C)c1ccccc1 (stereo not given),0.712%
16,CCC(C)(C)NC(=O)CN(C)C(c1cccc(F)c1)c1ccccn1 (stereo not given),3.56%
17,O=C(C1CCOCC1)N1CCC2(CC1)CC(Oc1ccccc1)CO2 (stereo not given),-5.59%
18,CCOc1cc(C(=O)N2CCCC(c3noc(C)n3)C2)ccn1 (stereo not given),-1.08%
19,O=C1[C@@H]2CCN(Cc3ccoc3)C[C@@H]2OCCN1Cc1cccnc1,-0.699%
20,Cc1cc(C)n(CC2CCCN2C(=O)CCCc2ccccn2)n1 (stereo not given),2.68%
